Consider 14 compounds from PubChem BioAssay.

Structures are written as SMILES. Activity calls are given as the source filed them. Unless noted, how the calls were made is not given here.

Assay [1] deals with Wnt5a (protein binding on small-molecule microarray). The experiment in a line: Wnt5a binders on small-molecule microarray, primary screen, biophysical, 635/667 nm fluorescence (AID 1142).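 Further: fluorescence read at 667 nm with signal to noise per printed feature.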 As to conditions: 635 nm fluorescence, higher = more signal.
Assay [2] in a line: cell viability in Huh7 cells, primary screen, cytotoxicity control for HCV replication inhibitor project, CellTiter-Glo luminescence, basal, 48 h (AID 1143).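 Further: Huh7 hepatoma cells carrying a hepatitis C replication reporter with no stimulus; test concentration not given here.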 As to conditions: Huh7 HCV replicon, higher = more signal, called active from +8 up or from −8 down.
Assay [3] in a line: P. aeruginosa biofilm formation inhibitors, primary screen, PAO1 strain, BacTiter-Glo luminescence, LB-PBS (AID 1144). As to conditions: 12 h, higher = more signal.
Assay [4] is described as follows: CREB reporter modulators without forskolin, primary screen, cell-based, PC12, CRE-LacZ reporter, unstimulated (AID 1145). As to conditions: no forskolin, luminescence, 4.5 h, higher = more signal, called active from +8 up or from −8 down.
Assay [5] in a line: CREB reporter modulators under forskolin, primary screen, cell-based, PC12, CRE-LacZ reporter, forskolin-stimulated (AID 1146).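 Further: PC12 cells with 6xCRE LacZ reporter stimulated by forskolin 10 µM; beta-galactosidase reporter signal reflecting CREB driven transcription.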 As to conditions: luminescence, 4.5 h, higher = more signal, called active from +8 up or from −8 down.
Assay [6] addresses Streptavidin (Streptomyces avidinii) (UniProt P22629). The experiment in a line: streptavidin binders on small-molecule microarray, primary screen, artefact control for SMM compound annotation, biophysical, 635/667 nm fluorescence (AID 1147).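 Further: signal reflects streptavidin binding to arrayed compounds as a control protein.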 As to conditions: streptavidin binding, higher = more signal.
Assay [7] in a line: small-molecule binders of probe aInhba, primary screen, biochemical, small-molecule microarray, 635/667 nm fluorescence (AID 1148).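 Further: score merges 667nm spot fluorescence with signal-to-noise for antibody binding to printed compounds.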 As to conditions: higher = more signal.
The target of assay [8] is Torsin-1A (Homo sapiens) (UniProt O14656). The assay can be described thus: torsin A binders from cell lysate, primary screen, small-molecule microarray, wild-type, 635/667 nm (AID 1149). As to conditions: COS7 hTOR1A-WT lysate, 635 nm fluorescence, higher = more signal.
Chain of Torsin-1A (Homo sapiens) (O14656 whole entry, looked up): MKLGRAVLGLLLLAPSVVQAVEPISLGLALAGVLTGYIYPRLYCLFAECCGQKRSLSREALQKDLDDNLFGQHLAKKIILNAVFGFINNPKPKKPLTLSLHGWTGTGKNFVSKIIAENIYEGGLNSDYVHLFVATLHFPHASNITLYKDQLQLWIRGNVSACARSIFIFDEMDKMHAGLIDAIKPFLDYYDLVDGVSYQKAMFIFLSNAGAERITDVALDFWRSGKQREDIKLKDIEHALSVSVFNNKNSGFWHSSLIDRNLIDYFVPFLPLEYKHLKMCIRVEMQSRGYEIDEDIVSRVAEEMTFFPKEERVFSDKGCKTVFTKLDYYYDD
Assay [9] shares this target. The assay can be described thus: small-molecule binders of mutant TOR1A in lysate, primary screen, cell lysate, small-molecule microarray, COS7 lysate, 635/667 nm fluorescence (AID 1150).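 Further: score pools 667 nm emission and signal to noise measuring lysate protein binding.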 As to conditions: COS7 hTOR1A mutant lysate, 635 nm fluorescence, higher = more signal.
The subject of assay [10] is Sonic hedgehog protein (Shh). The experiment in a line: small-molecule binders of Shh protein, primary screen, biochemical, small-molecule microarray, 635/667 nm fluorescence (AID 1151).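 Further: Shh protein binding to compounds spotted on small-molecule microarray slides; score combines spot fluorescence intensity with signal-to-noise across triplicate slides.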 As to conditions: small-molecule microarray binding, 635 nm fluorescence; higher = more signal.

Chain of Streptavidin (Streptomyces avidinii) (P22629 whole entry, looked up): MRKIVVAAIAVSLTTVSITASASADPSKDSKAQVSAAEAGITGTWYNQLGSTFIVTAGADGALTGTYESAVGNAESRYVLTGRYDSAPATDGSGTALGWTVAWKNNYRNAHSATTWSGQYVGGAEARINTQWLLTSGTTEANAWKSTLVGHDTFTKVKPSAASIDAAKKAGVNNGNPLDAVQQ

For `C=C(CCCC)/C(=C/C[C@@H](OC(=O)c1ccncc1)c1ccc(CO)o1)c1cnc2ccccc2c1`, the composite z-score in assay [1] amounted to 0.209; in assay [6], 1.39; in [7], 0.461; with Torsin-1A (Homo sapiens) [8] it was 1.42; with Torsin-1A (Homo sapiens) [9], 1.07; in assay [10], 2.18. The z-score was -1.47 (inactive) in [2], -1.26 (inactive) in [3], 2.38 (inactive) in [4] and 0.176 (inactive) in assay [5].

As to `O=C1C2C=CC(C(O)C(c3ccccc3)c3ccccc3)N(Nc3ccc([N+](=O)[O-])cc3)C2C(=O)N1c1ccccc1` (stereo not given), the composite z-score in assay [1] is 0.528; in assay [6], 1.13; in assay [7], 0.0183; in the assay with Torsin-1A (Homo sapiens) [8], 0.738; with Torsin-1A (Homo sapiens) [9] it was 0.871; in assay [10], 0.762. Moreover, the z-score in [2] is -0.664 (inactive); in assay [3], -1.81 (inactive); in assay [4], -0.433 (inactive); in assay [5], 0.384 (inactive).

On to `COc1ccc(C(=O)Nc2ccc(CN3C(=O)[C@]4(O[C@H](CCn5cc(CCO)nn5)[C@@H]([Si](C)(C)c5ccc(OC)cc5)[C@@H]4C)c4ccccc43)cc2)cc1`, for which the composite z-score in assay [1] was 0.278; in assay [6], 0.863; in assay [7] it was 0.279; with Torsin-1A (Homo sapiens) [8] it was 0.421; in the assay with Torsin-1A (Homo sapiens) [9] it was 0.638; in assay [10], 1.99. The z-score in assay [2] is -7.86 (inactive); in assay [3], -0.637 (inactive); in assay [4], 3.37 (inactive); in assay [5], -1.8 (inactive).

As to `CN1C(=O)C2C=CC(C(O)C3CC=CCC3)N(Nc3ccccc3)C2C1=O` (stereo not given), the composite z-score came out at 0.521 in assay [1]; 0.505 in [6]; 0.208 in assay [7]; 0.664 with Torsin-1A (Homo sapiens) [8]; 1.06 with Torsin-1A (Homo sapiens) [9]; 1.57 in assay [10]. Also, the z-score in [2] is 0.758 (inactive); in [3], -0.269 (inactive); in [4], -0.333 (inactive); in [5], 0.0874 (inactive).

As to `CCCC=C(CCC)[C@@H](NS(=O)(=O)c1cccc(C(F)(F)F)c1)c1ccc(C(=O)OC)cc1`, the composite z-score in assay [1] was 1.16; in assay [6] it was 0.0276; in assay [7], 1.43; with Torsin-1A (Homo sapiens) [8] it was 0.258; with Torsin-1A (Homo sapiens) [9], -0.223; in [10] it was 0.116. Besides, the z-score in assay [2] was 0.0804 (inactive); in [3] it was -0.109 (inactive); in assay [4], -0.182 (inactive); in assay [5], -0.547 (inactive).

On to `COc1ccc([Si](C)(C)[C@@H]2[C@@H](CCO)O[C@]3(C(=O)N(Cc4ccccc4)c4ccccc43)[C@H]2C)cc1`, for which the composite z-score in assay [1] was -0.0721; in assay [6], -0.155; in assay [7] it was 1; in the assay with Torsin-1A (Homo sapiens) [8], -0.239; with Torsin-1A (Homo sapiens) [9], -0.283; in [10], 0.0843. The z-score in [2] was -1.98 (inactive); in assay [3], 0.773 (inactive); in assay [4], 0.0352 (inactive); in assay [5], -0.46 (inactive).

For the compound `COc1ccc([Si](C)(C)[C@@H]2[C@@H](CCO)O[C@]3(C(=O)N(Cc4ccc(NC(=O)[C@H](C)O)cc4)c4ccccc43)[C@H]2C)cc1`, the composite z-score was 0.186 in assay [1]; 0.458 in assay [6]; -0.0471 in assay [7]; 0.504 with Torsin-1A (Homo sapiens) [8]; 0.392 in the assay with Torsin-1A (Homo sapiens) [9]; 0.599 in [10]. In addition, the z-score was -8.04 (active) in [2], -0.261 (inactive) in assay [3], 18.4 (active) in assay [4] and -1.12 (inactive) in assay [5].

Turning to `Cc1ccc(N2C(=O)c3ccccc3[C@](C)(C(=O)NCC(C)C)[C@@H]2c2ccc(CO)cc2)nc1`, the composite z-score is -0.116 in [1]; -1.12 in [6]; -0.147 in [7]; -0.458 with Torsin-1A (Homo sapiens) [8]; -1.26 with Torsin-1A (Homo sapiens) [9]; -0.656 in assay [10]. The z-score was 0.985 (inactive) in assay [2], -0.309 (inactive) in assay [3], -0.0888 (inactive) in [4] and -0.002 (inactive) in assay [5].

As to `O=C1C[C@@](C(=O)NCCN2CCOCC2)(c2ccc([N+](=O)[O-])cc2)[C@@H](c2ccc(CO)cc2)N1C1CCCCC1`, the composite z-score in [1] turned out to be 0.25; in assay [6] it was 0.316; in assay [7], 0.196; with Torsin-1A (Homo sapiens) [8] it was 0.143; with Torsin-1A (Homo sapiens) [9], 0.555; in [10] it was 0.452. Besides, the z-score in [2] is 0.204 (inactive); in assay [3], 0.82 (inactive); in assay [4], 0.351 (inactive); in assay [5] it was -0.303 (inactive).

In the case of `C=CC[C@]1(C(=O)O)N=C(c2ccc(OCCCO)cc2)O[C@H]1c1ccccc1N=[N+]=[N-]`, the composite z-score in assay [1] was 0.477; in assay [6], 1.27; in [7] it was -0.026; in the assay with Torsin-1A (Homo sapiens) [8] it was 0.0545; with Torsin-1A (Homo sapiens) [9], 0.125; in assay [10] it was -0.373. The z-score in assay [2] was -0.426 (inactive); in assay [3], 1.09 (inactive); in assay [4], 0.629 (inactive); in assay [5], -1.32 (inactive).

In the case of `Cc1ccc(S[C@]2(C(=O)NC(C)C)CC(=O)N(C3Cc4ccccc4C3)[C@@H]2c2ccc(CO)cc2)cc1`, the composite z-score in [1] was -0.157; in assay [6] it was -0.37; in [7], -0.32; with Torsin-1A (Homo sapiens) [8] it was 0.876; with Torsin-1A (Homo sapiens) [9], 0.764; in assay [10], 1.67. Moreover, the z-score is -4.65 (inactive) in assay [2], -0.132 (inactive) in assay [3], -0.231 (inactive) in [4] and 0.978 (inactive) in [5].

`NC(=O)NCC#Cc1ccc2c(c1)[C@]1(C(=O)N2)[C@H](C(N)=O)[C@H]2C(=O)O[C@H](c3ccccc3)[C@H](c3ccccc3)N2[C@@H]1c1ccccc1OCCO`: the composite z-score came to 0.0902 in [1]; 0.28 in assay [6]; 0.0091 in assay [7]; 0.247 in the assay with Torsin-1A (Homo sapiens) [8]; 0.396 with Torsin-1A (Homo sapiens) [9]; 1.18 in assay [10]. In addition, the z-score in [2] is 0.463 (inactive); in assay [3], -0.258 (inactive); in assay [4] it was 0.918 (inactive); in assay [5], -0.447 (inactive).

On to `[N-]=[N+]=NCc1ccccc1[C@H]1OC(c2ccc(OCCCO)cc2)=N[C@@]1(Cc1ccccc1N=[N+]=[N-])C(=O)NCc1ccccc1`, for which the composite z-score in assay [1] was 0.928; in assay [6], 0.303; in assay [7], 0.671; in the assay with Torsin-1A (Homo sapiens) [8], 0.22; with Torsin-1A (Homo sapiens) [9], 0.681; in [10], 0.033. The z-score was -3.99 (inactive) in assay [2], -0.358 (inactive) in assay [3], 1.74 (inactive) in [4] and -0.676 (inactive) in assay [5].

Regarding `COC(=O)C(CC#Cc1ccc2c(c1)[C@]1(C(=O)N2)[C@H](C(=O)N2CCCCCCC2)[C@H]2C(=O)O[C@H](c3ccccc3)[C@H](c3ccccc3)N2[C@@H]1c1ccc(O)cc1)C(=O)OC`, the composite z-score was -0.593 in assay [1]; -1.01 in assay [6]; 0.539 in assay [7]; -0.998 with Torsin-1A (Homo sapiens) [8]; -0.529 with Torsin-1A (Homo sapiens) [9]; -0.657 in assay [10]. Besides, the z-score in assay [2] is -4.23 (inactive); in [3], 0.144 (inactive); in assay [4] it was 0.0736 (inactive); in assay [5] it was -0.928 (inactive).
